GC-B act: human GC-B receptor activators, primary screen, HEK293 GC-B cells, cGMP TR-FRET, EC30 CNP. 370,000 tested, 0.11% active. activation, % at 10 µM. Atrial natriuretic peptide receptor 2 (Homo sapiens), P20594. 0% at EC30 CNP, 100% saturating CNP;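 active means activation at 10 µM reaching about 35% in either raw or pattern-adjusted values, limit read from the data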
PLCb3 inh: human PLC-beta3 inhibitors, primary screen, biochemical, fluorescence | 370,000 tested, 0.18% active | Purified PLC-beta3, fluorogenic substrate | AID 720704, 2013 | inhibition, % at 12.2 µM; in the data active means inhibition above about 11%;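 further: 0% = median of compound wells on plate and 100% = full blocker control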
GC-A act: GC-A stimulated cGMP production enhancers – HEK293 GC-A cells, cGMP TR-FRET, EC30 ANP, primary screen; Atrial natriuretic peptide receptor 1 (Homo sapiens), P16066; 0% at EC30 ANP, 100% saturating ANP; activation, % at 10 µM; 370,000 tested, 0.14% active; AID 1671463, 2021; in the data active means activation above about 40%
PLC-gamma1 inh: PLC-gamma1 enzyme inhibitors, primary screen, biochemical, fluorescence, purified enzyme | 1-phosphatidylinositol 4,5-bisphosphate phosphodiesterase gamma-1 (Homo sapiens), P19174 | AID 720700, 2013 | inhibition, % at 12.2 µM | fluorogenic substrate | 370,000 tested, 0.84% active; in the data active means inhibition above about 9.5%
Numbers without * were called inactive. Hits are enriched below; roughly 1.2% of the tested compounds scored in any of these assays.

SMILES	GC-B act	PLCb3 inh	GC-A act	PLC-gamma1 inh
CCCC/C=C1/[C@@H](c2ccc(Cl)cc2)N(Cc2ccc3c(c2)OCO3)C2=N[C@@H](c3ccccc3)CC(=O)N21	5	2	4	-3
Cn1c(=O)oc2cc(S(=O)(=O)N3CCC4(CC3)OCCO4)ccc21	0	0	2	1
OCCC1CN(Cc2cccn2-c2ncccn2)CCN1Cc1ccccc1 (stereo not drawn)	-12	-7	-6	-5
CCOC(=O)C1=C(COC(=O)Cc2c(F)cccc2Cl)NC(=O)NC1C (stereo not drawn)	36*	-4	29	3
CC(=O)C[C@H](O)CC(=O)[C@H]1OC(=O)CCCCCc2ccccc21	0	-2	3	-1
COc1ccccc1NC1=NCC(=O)N1Cc1ccccc1	-3	2	-4	-2
Cc1nnc(N/N=C/c2c(Cl)cccc2Cl)n1N	3	5	-2	5
O=C(CCN1C(=O)/C(=C/c2ccco2)SC1=S)Nc1ccc(C(=O)O)c(O)c1	-2	-17	3	29*
CCCNC(=O)N[C@@H](CCSC)C(=O)OC	0	3	1	-2
CCc1ccc(NC(=O)CN(CC(=O)Nc2ccc(CC)cc2)CC(C)O)cc1 (stereo not drawn)	1	-1	-2	11*
Cc1cccc(NC(=O)CSc2nnc(Cn3cnc4ccccc43)o2)c1	-4	2	-2	1
CCCS(=O)(=O)c1c(S(=O)(=O)CCC)c2ccc(C(N)=O)cn2c1C(=O)OC	14	-20	15	-18
CC1(C)CC(=O)C2=C(C1)NC(Nc1nc3ccccc3o1)=NC2c1ccccn1 (stereo not drawn)	2	-22	46*	-9
CCC(COC)Oc1cc(NCc2ccccc2)c2ncn(C(C)C)c2c1 (stereo not drawn)	57*	-66	28	-47
O=C1NC(Cc2ccccc2)c2nc3ccc(Cl)cc3c(=O)n2-c2cc3ccccc3cc21 (stereo not drawn)	10	-12	-1	-9
CNC(=S)N/N=C/c1ccc(-c2ccc(Cl)c([N+](=O)[O-])c2)o1	6	-2	11	3
N#Cc1c(N)[nH]c2ccc(Sc3ccccc3)cc12	44*	3	59*	2
COc1ccccc1C(=O)Nc1nnc(-c2ccccc2)s1	-6	-22	5	-8
COc1ccc(C(C(=O)NC(C)(C)C)n2c(-c3ccc(=O)[nH]c3)nc3ccccc32)cc1 (stereo not drawn)	45*	-2	45*	-2
Cc1ccc(CNc2nc(C)nc3sc4c(c23)CCC4)cc1	45*	-6	40*	-4
Cc1ccc(SCC(=O)OCC(=O)N(C)CC(=O)Nc2ccc(F)cc2)cc1C	1	-4	3	-2
O=C1C=C(c2ccc3[nH]ccc3c2)C[C@@H](c2ccc(F)cc2)C1	36*	-62	3	-43
O=C(CCN1CCCC1)c1cccs1	0	-4	50*	3
CCn1c(SCC(=O)Nc2cc(C)on2)nc2c([nH]c3ccccc32)c1=O	-1	-6	59*	-2
Oc1ccc(C[C@H]2CNCCN2CCc2cccc3ccccc23)cc1	4	6	1	4
SMILES	GC-B act	PLCb3 inh	GC-A act	PLC-gamma1 inh
Cn1cnc([N+](=O)[O-])c1Sc1nc(N)nc2c1ncn2Cc1ccccc1	44*	6	36	2
CCOC(=O)c1cc(-c2csc(COc3ccccc3)n2)on1	15	-6	67*	-2
Cc1nn(S(=O)(=O)c2ccccc2)c(C)c1Sc1ccc([N+](=O)[O-])cc1	4	2	-3	1
O=C(OC1CCOC1=O)C1CCN(S(=O)(=O)c2ccc(Cl)c(C(F)(F)F)c2)CC1 (stereo not drawn)	51*	-4	-2	1
O=C(NCc1ccccc1)[C@@H]1CCCN1C(=O)[C@@H]1CCCN1C(=O)c1ccc(Cl)cc1Cl	12	1	1	-3
Nc1nc2ccc(S(=O)(=O)N3CCCCC3)cc2s1	-1	1	-3	48*
Cc1ccc(NC(=O)CN2CCCC2c2cccs2)cc1S(=O)(=O)N1CCCCC1 (stereo not drawn)	6	-4	-1	5
CCCC(=O)Nc1nc2ccc(OC)cc2s1	-5	1	16	6
CCCOc1ccc(C(=O)NNC(=S)NC(=O)CC)cc1	64*	0	3	1
CCCS(=O)(=O)c1c(S(=O)(=O)CCC)c2ccc(C(N)=O)cn2c1C(=O)c1ccc(OC)cc1	56*	-12	39	-4
CCN1C[C@@H]2[C@@H]3C(=O)N(Cc4ccccc4)C(=O)[C@@H]3[C@](C)(C1=O)N2C(=O)c1ccccc1	-2	11*	0	2
COc1ccc(C(C(=O)NC(C)(C)C)n2c(COc3ccc(C)cc3)nc3ccccc32)cc1 (stereo not drawn)	-19	0	-20	1
O=C(c1cccc2ccccc12)N1CCC(N2CCN(c3ccccc3)CC2)CC1	-1	4	0	15*
CN(CC(=O)Nc1ccc(Cl)cc1)C(=O)Cn1[nH]c(=O)c2ccccc2c1=O	0	-6	0	9.8*
Cc1ccc(N2C(=O)c3cccc([N+](=O)[O-])c3C2=O)cc1C	34	-7	72*	-2
O=C1NCCN/C1=C\C(=O)c1ccc(Cl)cc1	-2	-5	41*	4
OC(c1ccccc1)C(O)c1ccccc1 (stereo not drawn)	2	11*	-6	6
CC1=NN(c2ccc(F)cc2)C(=O)C1C(c1cccc(O)c1)c1c(C)[nH]n(-c2ccc(F)cc2)c1=O (stereo not drawn)	1	12*	2	18*
CCCCOc1ccc(/C=c2\sc3ncnn3c2=O)cc1	-5	-1	67*	-1
CCCCNC(=S)N(C)/N=C/c1ccc(OCC(=O)Nc2c(C)cc(C)cc2C)c(OC)c1	15	0	6	-2
Cc1cc(Br)cn2c(Cc3ccccc3)c(-c3ccco3)nc12	35*	-20	32	-12
Nn1c(SCC(=O)NCC2CCCO2)nnc1-c1ccco1 (stereo not drawn)	1	-5	-2	-2
O=C(COC(=O)c1cnccn1)c1ccc(-c2ccccc2)cc1	-1	-5	7	-2
NC(=O)C1CCCN(C(=O)c2ccc(Cl)cc2)C1 (stereo not drawn)	4	6	1	2
CC1(C)Cc2c(sc(/N=C/N3CCCCCC3)c2C#N)C(C)(C)N1	5	3	4	1
COc1cccc(C2(c3cccc(OC)c3)CC2C(=O)Nc2ccccc2Cl)c1 (stereo not drawn)	-5	-3	-5	4
O=C1NC(Cc2ccc(O)cc2)c2nc3ccc(Cl)cc3c(=O)n2-c2cc3ccccc3cc21 (stereo not drawn)	57*	-5	-1	-2

Bioassay records from PubChem BioAssay.
